Screening data deposited in PubChem by National Center for Advancing Translational Sciences (NCATS).
SARS PLpro yeast: inhibitors of SARS-CoV papain-like protease in yeast | S. cerevisiae expressing SARS-CoV PLpro, growth rescue | 0.19% of 330,000 active | Potency, µM (highest dose often 32.9 µM), actives largely listed as activators | AID 485353; calls by dose curve; note: nearly all actives have a fitted effect of over 55% in size
Sm TGR block: S. mansoni TGR enzyme inhibition; Potency, µM (series often up to 114 µM), most hits filed as inhibitors; purified TGR, DTNB reduction, TNB absorbance 405 nm; Q962Y6; 3% of 360,000 active; note: nearly all actives have a fitted effect of over 60% in size
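TGR 20 nM + NADPH 100 uM (dispensed conc.), cpd preinc 15 min RT; start with NADPH (500 uM addition) then DTNB (15 mM addition). Kinetic TNB absorbance, 405 nm filter. Four-parameter Hill fit across titration.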
Pf growth 48h: P. falciparum growth inhibition at 48 hours (one generation); P. falciparum luciferase growth in erythrocytes, 48 h; Potency, µM (series often up to 28.7 µM), usual class: inhibitors; 5.9% of 310,000 active
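Growth was read as firefly luciferase luminescence after a 48 h, 37 C, 5% CO2 exposure of compounds to reporter-bearing P. falciparum cultures (0.1% parasitemia, 2% hematocrit final) in Albumax-supplemented RPMI 1640.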
Pf growth 96h: P. falciparum growth inhibition at 96 hour, primary screen for plastid delayed-death inhibitors; P. falciparum luciferase reporter growth, 96 h; Potency, µM (highest dose often 28.7 µM), actives largely listed as inhibitors; AID 504834; 6.9% of 320,000 active
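Two parasite generations (96 h, 37 C, 5% CO2) of compound exposure in infected erythrocytes (0.05% parasitemia, 2% hematocrit). Luciferase-reporter P. falciparum; decreased luminescence indicates inhibited growth, aimed at apicoplast-acting delayed death.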
Hits are given with their value. This is a sample that favours compounds with a hit; in the whole collection about 12% have one here. Unless noted, calls come from the whole dose curve; as a rule, active = well fitted curve in the direction sought with a large enough effect; inconclusive = small, poorly fitted or top-dose-only effect, or another doubt; inactive = no such curve, though single readings can be large; an effect the other way counts as inactive or inconclusive.

What do the screens show for `Cn1cc(CNC(=O)c2cc(-c3ccccc3)nc3ccc(Br)cc23)cn1`?
SARS PLpro yeast: inactive; Sm TGR block: inactive; Pf growth 48h: 13µM; Pf growth 96h: inconclusive

Results for O=C(O)CCn1cc(-c2ccc(F)cc2)nc1-c1ccncc1 ?
SARS PLpro yeast: inactive; Sm TGR block: inactive; Pf growth 48h: inactive; Pf growth 96h: inactive

How did Cc1cccc(NC(=O)C2CCN(S(=O)(=O)c3ccc4c(c3)CCCC(=O)N4)CC2)c1 do in these assays?
Sm TGR block: inactive

What do the screens show for `CCCCCCCn1c(=O)c(C(=O)OC)c(N)c2ccccc21`?
SARS PLpro yeast: inactive; Sm TGR block: inactive; Pf growth 48h: inconclusive; Pf growth 96h: inconclusive

How did CCC1=C/C(=C/c2sc3ccccc3[n+]2CC)CC(C)(C)C1 do in these assays?
SARS PLpro yeast: inactive; Sm TGR block: 1.78µM; Pf growth 48h: inconclusive; Pf growth 96h: inactive

How did Cc1ccc(-c2c(C(=O)N/N=C/C3CC=CCC3)nnn2-c2nonc2N)cc1 (centres undefined) do in these assays?
SARS PLpro yeast: inactive; Sm TGR block: inactive; Pf growth 48h: inconclusive; Pf growth 96h: 9.3µM

Results for O=C(CCNc1ccc(Br)cc1)c1cccc([N+](=O)[O-])c1 ?
SARS PLpro yeast: inactive; Sm TGR block: 0.4µM; Pf growth 48h: inactive; Pf growth 96h: inactive

How did Cc1cccc(N2CCN(C(=O)c3ccc4c(c3)CCN4S(C)(=O)=O)CC2)c1C do in these assays?
SARS PLpro yeast: inactive; Sm TGR block: inactive; Pf growth 48h: inactive; Pf growth 96h: inconclusive

What do the screens show for `Cc1ccc(-c2csc(NC(=O)c3ccc(S(=O)(=O)N4CCc5ccccc54)cc3)n2)cc1`?
SARS PLpro yeast: inactive; Sm TGR block: inactive; Pf growth 48h: 10.4µM; Pf growth 96h: 13.1µM

What do the screens show for `CCc1ccc(NS(=O)(=O)c2c(-c3ccccc3)csc2C(=O)OC)cc1`?
Sm TGR block: inactive

How did CN(c1ccccc1)S(=O)(=O)c1cccc(NS(=O)(=O)c2cccc(C(=O)O)c2)c1 do in these assays?
SARS PLpro yeast: inactive; Sm TGR block: inactive; Pf growth 48h: inactive; Pf growth 96h: inactive

What do the screens show for `CCCc1nnc(NC(=O)CCC(=O)N2CCN(CCOC(c3ccccc3)c3ccccc3)CC2)s1`?
SARS PLpro yeast: inactive; Sm TGR block: inactive; Pf growth 48h: 10.4µM; Pf growth 96h: inconclusive

Results for COc1cc(NC(=O)CC(c2cccs2)N2Cc3ccccc3C2=O)cc(OC)c1OC (centres undefined) ?
Sm TGR block: inactive

What do the screens show for `CCOc1ccccc1CNC(=O)CCc1c(C)nn(-c2ccc(N3CCCCC3)nn2)c1C`?
Sm TGR block: inactive

How did NC1=NC[C@H](Cc2ccc(O)cc2)N1CC1CCCCC1 do in these assays?
SARS PLpro yeast: inactive; Sm TGR block: inactive; Pf growth 48h: 5.9µM; Pf growth 96h: 2.6µM

How did CN1CCN(C(=O)CCN2C(=O)/C(=C\c3ccccc3F)SC2=S)CC1 do in these assays?
SARS PLpro yeast: inactive; Sm TGR block: inconclusive; Pf growth 48h: inconclusive; Pf growth 96h: 11.7µM

Results for CCC(C)(C)C1CCC2(CC1)NC(=O)N(CC(=O)N(C)Cc1ccc3c(c1)OCCO3)C2=O (centres undefined) ?
SARS PLpro yeast: inactive; Sm TGR block: inactive; Pf growth 48h: inconclusive; Pf growth 96h: inactive

What do the screens show for `COC(=O)/C=C1/S/C(=N/N=C/c2ccco2)NC1=O`?
SARS PLpro yeast: inactive; Sm TGR block: inactive; Pf growth 48h: inconclusive; Pf growth 96h: inconclusive

How did CCCN1CCC(NC(=O)CC2C(=O)NCCN2Cc2ccccc2C)CC1 (centres undefined) do in these assays?
SARS PLpro yeast: inactive; Sm TGR block: inactive; Pf growth 48h: inactive; Pf growth 96h: 10µM

What do the screens show for `CCC(=O)N1CCc2cc(Br)cc(S(=O)(=O)N3CCC(C(=O)Nc4ccc(OC)cc4)CC3)c21`?
Sm TGR block: inactive

How did CC1CCC(Nc2nc3c(-c4ccc(Cl)cc4)nnn3c3ccccc23)CC1 (centres undefined) do in these assays?
Sm TGR block: inactive

Results for Oc1cc2c(cc1CN1CCN(c3cccc(C(F)(F)F)c3)CC1)CCC2 ?
SARS PLpro yeast: inactive; Sm TGR block: inactive; Pf growth 48h: 1.7µM; Pf growth 96h: 1.2µM

How did COc1ccc(C)cc1NC(=O)CN1c2ccccc2S(=O)(=O)c2ccccc21 do in these assays?
Sm TGR block: inactive

How did COc1cccc2c3c(c(C)nc12)CCN3c1ccccc1 do in these assays?
SARS PLpro yeast: inactive; Sm TGR block: inactive; Pf growth 48h: inconclusive; Pf growth 96h: inconclusive

What do the screens show for `Cc1cccc(N2CCN(c3ccc4cc(S(=O)(=O)N5CCCCC5)ccc4n3)CC2)c1C`?
SARS PLpro yeast: inactive; Sm TGR block: inactive; Pf growth 48h: 12µM; Pf growth 96h: inconclusive

Results for O=C(Nc1ccc(N2CCCC2)cc1)c1ccc(Br)cc1 ?
SARS PLpro yeast: inactive; Sm TGR block: inactive; Pf growth 48h: 13.1µM; Pf growth 96h: inactive

What do the screens show for `COC(=O)c1ccc(COc2ccc(CNCc3ccc(Cl)cc3)cc2)cc1`?
SARS PLpro yeast: inactive; Sm TGR block: inactive; Pf growth 48h: inactive; Pf growth 96h: inactive

How did O=C(CSc1nc2ccccc2c(=O)n1Cc1ccccc1)Nc1ccc(Br)cc1C(=O)O do in these assays?
SARS PLpro yeast: inactive; Sm TGR block: inactive; Pf growth 48h: inactive; Pf growth 96h: inactive

How did O=C(CN1C(=O)NC2(CCCC2)C1=O)Nc1cc(Cl)ccc1N1CCCCC1 do in these assays?
SARS PLpro yeast: inactive; Sm TGR block: inactive; Pf growth 48h: inconclusive; Pf growth 96h: 13.1µM

What do the screens show for `COc1cccc(NC(=O)COC(=O)C2CC(=O)N(c3ccc(C)cc3)C2)c1` (centres undefined)?
SARS PLpro yeast: inactive; Sm TGR block: inactive; Pf growth 48h: inactive; Pf growth 96h: inactive

What do the screens show for `COc1ccc(Cl)cc1S(=O)(=O)N1CCC(C(=O)NCc2ccco2)CC1`?
SARS PLpro yeast: inactive; Sm TGR block: inconclusive; Pf growth 48h: inconclusive; Pf growth 96h: inactive

What do the screens show for `Cc1cc(C)c(S(=O)(=O)c2ccccc2)c(OC(=O)c2c(Cl)cc(Cl)cc2Cl)n1`?
SARS PLpro yeast: inactive; Sm TGR block: inactive; Pf growth 48h: 3.7µM; Pf growth 96h: inactive

What do the screens show for `CC(=O)Nc1c(C)nn(-c2ccccc2)c1N1CCC(C(=O)NCc2cccc(Cl)c2)CC1`?
Sm TGR block: inactive

How did CCN1/C(=C/C(C)=C/c2sc3ccccc3[n+]2CC)Sc2ccccc21 do in these assays?
SARS PLpro yeast: inactive; Sm TGR block: inactive; Pf growth 48h: inconclusive; Pf growth 96h: inconclusive

How did CCc1nnc(NS(=O)(=O)c2ccc(N/C=C\C(=O)c3cccc4ccccc34)cc2)s1 do in these assays?
SARS PLpro yeast: inactive; Sm TGR block: inactive; Pf growth 48h: inactive; Pf growth 96h: 9.28µM

How did N/C(Cc1cccc2ccccc12)=N\OC(=O)c1ccc(Br)o1 do in these assays?
SARS PLpro yeast: inactive; Sm TGR block: 44.7µM; Pf growth 48h: inconclusive; Pf growth 96h: inactive
